Drawing on PubChem BioAssay, this text covers growth inhibition, inhibition and outcome for 20 compounds.

A short description of experiment [1]: antimalarial activity against Dd2 strain (AID 2302;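 active = growth inhibition above 50% at the single 2 µM test dose, taken to imply half-maximal potency below 2 µM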;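 note: 0% = DMSO untreated growth and 100% = chloroquine plus artemisinin killed control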). To be noted: P. falciparum Dd2 in RBCs, LDH growth readout, 72 h; at 2 µM; active compounds read high.
The nature of experiment [2]: human hepatoma cell viability loss – ATP luminescence, cytotoxicity control for P. falciparum antimalarial project, primary screen (AID 2303;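 active = inhibition above 50%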;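 note: 0% = DMSO wells and 100% = digitonin-killed cells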). To be noted: HepG2 viability, 24-48 h, at 10 µM, active compounds read high.
Experiment [3] addresses L-lactate dehydrogenase (Plasmodium falciparum (isolate CDC / Honduras)) (UniProt Q27743). Nature of the experiment: PfLDH activity inhibition – cell lysate, 3D7 strain, counter-screen for P. falciparum growth inhibition project (AID 2304).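 Note: 0% = vehicle and 100% = reference inhibitor.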 To be noted: P. falciparum 3D7 crude extract, LDH APAD/NBT absorbance; at 2 µM; active compounds read high. A general note: A counterscreen serves to expose hits that act by an unwanted route or on another target.

Experiment [4] can be described thus: inhibition of 3D7 malaria parasite growth – strain 3D7 (AID 2306).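 Note: 0% = DMSO wells and 100% = chloroquine plus artemisinin control wells.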 Particulars: P. falciparum 3D7 erythrocytic growth, LDH absorbance, 72 h; at 2 µM; active compounds read high.
Experiment [5] deals with Calcium-dependent protein kinase 1 (Plasmodium falciparum (isolate 3D7)) (UniProt P62344). Nature of the experiment: PfCDPK1 kinase inhibitors, biochemical, TCAMS library (AID 1159585; cut-off not given, nearly all actives have IC50 up to about 0.98 µM;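 note: inhibitors leave more ATP so luminescence rises with inhibition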). Particulars: recombinant PfCDPK1, Kinase-Glo ATP depletion luminescence. For orientation: In Kinase-Glo more light means more ATP remaining.
Experiment [6] addresses Plasmodium falciparum protein kinase 6 (PK6, PF3D7_1337100) (UniProt Q8IDW1). Put plainly: PfPK6 kinase inhibitors, biochemical, TCAMS library (AID 1159586). To be noted: recombinant PfPK6, Kinase-Glo ATP depletion luminescence.
The target of experiment [7] is Protein kinase 7 (PK7), Plasmodium falciparum 3D7 (PF3D7_0213400) (UniProt Q7YTF7). Put plainly: inhibition of Plasmodium PK7 catalytic activity – biochemical, TCAMS antimalarial set, Kinase-Glo luminescence (AID 1159587). To be noted: recombinant PfPK7, Kinase-Glo ATP depletion luminescence.
Experiment [8] concerns the target Calcium-dependent protein kinase 4 (Plasmodium falciparum (isolate 3D7)) (UniProt Q8IBS5). Nature of the experiment: PfCDPK4 kinase inhibitors, biochemical, TCAMS library (AID 1159588; cut-off not given, nearly all actives have IC50 up to about 0.91 µM). Particulars: recombinant PfCDPK4, Kinase-Glo ATP depletion luminescence.

A number with no mark means an inactive call. For some of these results: Entries with a potency or affinity are not part of this list. Calls of active or inactive are those of the source. Unless noted, the rule behind the calls is not given here.

Protein kinase 7 (PK7), Plasmodium falciparum 3D7 (PF3D7_0213400), sequence (Q7YTF7 1-343): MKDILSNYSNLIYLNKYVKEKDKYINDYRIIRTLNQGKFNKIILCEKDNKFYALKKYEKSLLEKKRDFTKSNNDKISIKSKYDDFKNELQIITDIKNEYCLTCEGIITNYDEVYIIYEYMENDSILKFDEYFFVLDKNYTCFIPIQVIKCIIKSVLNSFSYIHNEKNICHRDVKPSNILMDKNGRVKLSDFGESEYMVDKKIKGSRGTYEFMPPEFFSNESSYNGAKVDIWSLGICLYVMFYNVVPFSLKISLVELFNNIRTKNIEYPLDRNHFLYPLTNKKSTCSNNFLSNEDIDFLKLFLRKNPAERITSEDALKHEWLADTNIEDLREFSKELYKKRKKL
Calcium-dependent protein kinase 4 (Plasmodium falciparum (isolate 3D7)), sequence (Q8IBS5 whole entry, looked up): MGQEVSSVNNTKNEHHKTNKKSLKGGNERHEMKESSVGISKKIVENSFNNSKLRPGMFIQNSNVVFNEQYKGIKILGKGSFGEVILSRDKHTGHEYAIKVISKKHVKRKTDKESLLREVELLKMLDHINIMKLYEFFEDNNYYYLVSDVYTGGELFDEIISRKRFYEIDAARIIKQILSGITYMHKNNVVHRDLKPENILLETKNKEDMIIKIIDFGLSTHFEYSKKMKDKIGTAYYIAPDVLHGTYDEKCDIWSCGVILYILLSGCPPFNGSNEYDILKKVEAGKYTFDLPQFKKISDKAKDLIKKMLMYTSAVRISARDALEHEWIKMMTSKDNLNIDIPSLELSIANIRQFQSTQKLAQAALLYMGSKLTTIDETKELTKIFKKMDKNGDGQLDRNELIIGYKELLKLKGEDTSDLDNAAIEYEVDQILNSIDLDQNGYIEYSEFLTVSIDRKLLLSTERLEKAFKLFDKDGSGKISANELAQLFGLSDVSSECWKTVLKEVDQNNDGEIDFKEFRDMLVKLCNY
Plasmodium falciparum protein kinase 6 (PK6, PF3D7_1337100), sequence (Q8IDW1 1-305): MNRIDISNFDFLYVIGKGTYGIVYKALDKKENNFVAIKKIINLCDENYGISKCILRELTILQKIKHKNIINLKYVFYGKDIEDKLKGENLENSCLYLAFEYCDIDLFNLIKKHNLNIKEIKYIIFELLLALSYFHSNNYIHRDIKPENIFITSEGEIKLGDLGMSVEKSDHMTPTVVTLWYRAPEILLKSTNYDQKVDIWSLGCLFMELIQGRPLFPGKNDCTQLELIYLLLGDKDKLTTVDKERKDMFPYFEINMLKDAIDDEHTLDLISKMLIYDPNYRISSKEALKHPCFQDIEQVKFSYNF
Calcium-dependent protein kinase 1 (Plasmodium falciparum (isolate 3D7)), sequence (P62344 whole entry, looked up): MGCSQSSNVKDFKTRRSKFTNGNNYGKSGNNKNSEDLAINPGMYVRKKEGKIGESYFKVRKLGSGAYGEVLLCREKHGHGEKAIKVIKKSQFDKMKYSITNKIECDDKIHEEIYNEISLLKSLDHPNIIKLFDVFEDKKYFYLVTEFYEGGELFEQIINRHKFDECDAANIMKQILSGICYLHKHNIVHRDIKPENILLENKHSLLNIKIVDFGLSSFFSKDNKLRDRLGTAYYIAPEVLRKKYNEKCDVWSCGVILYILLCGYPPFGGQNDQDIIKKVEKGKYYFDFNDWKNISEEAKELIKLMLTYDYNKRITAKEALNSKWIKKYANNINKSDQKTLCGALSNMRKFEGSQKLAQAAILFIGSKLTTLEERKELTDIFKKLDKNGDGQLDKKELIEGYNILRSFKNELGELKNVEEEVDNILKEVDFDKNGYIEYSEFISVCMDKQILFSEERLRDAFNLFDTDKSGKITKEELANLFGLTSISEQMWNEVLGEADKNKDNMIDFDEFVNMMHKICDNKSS
L-lactate dehydrogenase (Plasmodium falciparum (isolate CDC / Honduras)), sequence (Q27743 whole entry, looked up): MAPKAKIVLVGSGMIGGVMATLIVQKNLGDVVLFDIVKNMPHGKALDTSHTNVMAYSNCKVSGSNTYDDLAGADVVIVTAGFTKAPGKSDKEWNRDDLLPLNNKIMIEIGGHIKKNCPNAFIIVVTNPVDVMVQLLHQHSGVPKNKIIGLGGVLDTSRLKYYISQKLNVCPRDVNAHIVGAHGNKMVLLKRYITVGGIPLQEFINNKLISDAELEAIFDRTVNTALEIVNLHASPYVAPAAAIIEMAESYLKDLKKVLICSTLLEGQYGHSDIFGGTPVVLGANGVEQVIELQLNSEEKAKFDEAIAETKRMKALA

On to `CS(=O)(=O)c1cccc(-c2cnc3[nH]cc(-c4ccc(CCC(=O)O)cc4)c3c2)c1`, for which the results for the growth inhibition in experiment [1] and in experiment [4] were 99% (active) and 97% (active), respectively. Besides, the inhibition in experiment [2] is 1%; in experiment [3], -6%. The result in experiment [5], in experiment [6], in experiment [7] and in experiment [8] was inactive.
In the case of `COc1ccc2nccc([C@@H](O)CN3CCC(NCc4nc5cc(F)c(F)cc5[nH]4)CC3)c2c1`, the growth inhibition was 36% in experiment [1] and 96% (active) in experiment [4]. The figures for the inhibition in experiment [2] and in experiment [3] were 12% and -1%, respectively. In addition, the result in experiment [5], in experiment [6], in experiment [7] and in experiment [8] was inactive.
In the case of `N#CCCn1nc(-c2ccc(Cl)cc2)c2c(c1=O)CCCC2`, the growth inhibition in experiment [1] is 32%; in experiment [4], 94% (active). In addition, the results for the inhibition in experiment [2] and in experiment [3] were 0% and -1%, respectively. The outcome in experiment [5], in experiment [6], in experiment [7] and in experiment [8] was inactive.
In the case of `COCCCNC(=O)c1ccc(O)c(-c2cc(Cl)cc(Cl)c2)c1`, the figures for the growth inhibition in experiment [1] and in experiment [4] were 34% and 94% (active), respectively. The inhibition in experiment [2] was 22%; in experiment [3], -7%. The result in experiment [5], in experiment [6], in experiment [7] and in experiment [8] was inactive.
For `COc1ccc(-c2cc(C(=O)N3CCc4ccccc43)c3ccccc3n2)cc1OC`, the growth inhibition in experiment [1] is 48%; in experiment [4], 85% (active). Besides, the inhibition in experiment [2] is 5%; in experiment [3], 3%. Further, the outcome in experiment [5], in experiment [6], in experiment [7] and in experiment [8] was inactive.
As for `CCOC(=O)C1=C(C)N=c2sc(=Cc3cc(Cl)ccc3O)c(=O)n2C1c1cc(OC)c(OC)cc1Br` (stereo not given), the growth inhibition in experiment [1] is 76% (active); in experiment [4], 97% (active). Also, the inhibition was 6% in experiment [2] and -2% in experiment [3]. Besides, the result in experiment [5], in experiment [6], in experiment [7] and in experiment [8] was inactive.
Regarding `CN(C)CCOc1ccc(NC(=O)Nc2ccnc3c(Br)cccc23)cc1Cl`, the growth inhibition in experiment [1] was 25%; in experiment [4] it was 97% (active). The inhibition in experiment [2] is 10%; in experiment [3], 0%. Further, the result in experiment [5], in experiment [6], in experiment [7] and in experiment [8] was inactive.
`COc1cc(OC)c(NC(=O)COc2ccc(C)cc2)cc1Cl`: the growth inhibition was 90% (active) in experiment [1] and 86% (active) in experiment [4]. The inhibition in experiment [2] was -7%; in experiment [3], 3%. For the same compound, the result in experiment [5], in experiment [6], in experiment [7] and in experiment [8] was inactive.
Regarding `Cn1nc2ccc3ccccc3c2nc1=N`, the growth inhibition is 85% (active) in experiment [1] and 91% (active) in experiment [4]. The inhibition was 100% (active) in experiment [2] and -4% in experiment [3]. In addition, the result in experiment [5], in experiment [6], in experiment [7] and in experiment [8] was inactive.
Consider `Cc1[nH]c(C)c(-c2ccc(OCCCCSc3ccncc3)cc2)c(=O)c1Br`, for which the growth inhibition in experiment [1] and in experiment [4] was 97% (active) each time. Further, the inhibition was -3% in experiment [2] and -2% in experiment [3]. Also, the outcome in experiment [5], in experiment [6], in experiment [7] and in experiment [8] was inactive.
`CCOC(=O)c1cccc(NC(=O)Nc2cc(C)nc3ccccc23)c1`: the growth inhibition in experiment [1] was 90% (active); in experiment [4] it was 100% (active). In addition, the inhibition is 14% in experiment [2] and 0% in experiment [3]. Further, the outcome in experiment [5], in experiment [6], in experiment [7] and in experiment [8] was inactive.
In the case of `CCOC(=O)c1ccc(NCc2ccccn2)cc1`, the growth inhibition in experiment [1] is -2%; in experiment [4] it was 99% (active). In addition, the inhibition in experiment [2] is -3%; in experiment [3] it was -6%. In addition, the result in experiment [5], in experiment [6], in experiment [7] and in experiment [8] was inactive.
Regarding `CCOc1cc2ncnc(Nc3ccc(OCc4ccccc4Br)c(OC)c3)c2cc1OCC`, the growth inhibition in experiment [1] is 82% (active); in experiment [4] it was 100% (active). In addition, the inhibition in experiment [2] and in experiment [3] was 1% in each case. In addition, the outcome in experiment [5], in experiment [6], in experiment [7] and in experiment [8] was inactive.
In the case of `Cc1cc(N[C@@H](CC(C)C)C(=O)NCCCOC(C)C)nc(NCCc2ccc(F)cc2)n1`, the growth inhibition in experiment [1] was 19%; in experiment [4] it was 87% (active). Besides, the inhibition in experiment [2] is 5%; in experiment [3], -2%. Further, the result in experiment [5], in experiment [6], in experiment [7] and in experiment [8] was inactive.
For `Fc1cccc(COc2ccc(Nc3ncnc4sc(C#CCNC5CCCC5)cc34)cc2Cl)c1`, the growth inhibition was 78% (active) in experiment [1] and 100% (active) in experiment [4]. For the same compound, the inhibition in experiment [2] and in experiment [3] was 3% in each case. Besides, the outcome in experiment [5], in experiment [6], in experiment [7] and in experiment [8] was inactive.
On to `N#Cc1ccc(NC(=NCCc2c[nH]c3ccccc23)Nc2ccc(-c3ccccc3)cc2)c(O)c1`, for which the growth inhibition was 75% (active) in experiment [1] and 96% (active) in experiment [4]. Moreover, the inhibition in experiment [2] and in experiment [3] was 6% each time. Besides, the result in experiment [5], in experiment [6], in experiment [7] and in experiment [8] was inactive.
With `Cc1ccc(NC(=O)c2ccc3ncccc3c2)cc1OC1CCN(Cc2ccsc2)CC1`, the growth inhibition is 29% in experiment [1] and 93% (active) in experiment [4]. Further, the inhibition in experiment [2] was 21%; in experiment [3], -2%. Further, the outcome in experiment [5], in experiment [6], in experiment [7] and in experiment [8] was inactive.
With `CN1CCCCC1CCc1cc(C(=O)Nc2ccc(-c3ccc(O)cc3)cc2)ccc1O` (stereo not given), the growth inhibition was 11% in experiment [1] and 91% (active) in experiment [4]. Further, the inhibition in experiment [2] is 6%; in experiment [3] it was 3%. Besides, the outcome in experiment [5], in experiment [6], in experiment [7] and in experiment [8] was inactive.
With `CCCNCc1ccc(-c2ccc(CN(Cc3cnc(C)cn3)C(=O)c3nn(-c4ccccc4)nc3C)cc2)nc1`, the values for the growth inhibition in experiment [1] and in experiment [4] were 49% and 99% (active), respectively. Moreover, the figures for the inhibition in experiment [2] and in experiment [3] were 22% and 0%, respectively. Besides, the result in experiment [5], in experiment [6], in experiment [7] and in experiment [8] was inactive.
`CCOc1cccc(C(=O)Nc2cccc(CN3CCCN(Cc4cccc(O)c4)CC3)c2)c1`: the growth inhibition was 18% in experiment [1] and 85% (active) in experiment [4]. Also, the values for the inhibition in experiment [2] and in experiment [3] were 17% and -3%, respectively. Further, the outcome in experiment [5], in experiment [6], in experiment [7] and in experiment [8] was inactive.

As a reminder, the inhibition is the change of the read-out against control, counted positive when it falls.
